Hit rate of the full screen: of about 39,000 compounds, about 3,300 (8.5%) were called active. The full list was thinned out, with actives kept by preference.

The test system of the assay is HepG2. Description: cytotoxicity call (relative viability < 0.9). The conditions noted are these: 10 µM.
With `C[C@H](CO)N1C[C@H](C)[C@@H](CN(C)Cc2ccc(Cl)c(Cl)c2)Oc2ccc(NS(=O)(=O)c3ccc(F)cc3)cc2CC1=O`, the cytotoxicity call was “inactive”.

Consider `C[C@H](CO)N1C[C@H](C)[C@@H](CN(C)S(C)(=O)=O)Oc2ccc(NC(=O)C3CCCCC3)cc2CC1=O`, for which the cytotoxicity call was “inactive”.

Turning to `CN(C)CCC=C1c2ccccc2CCc2ccccc21.Cl`, the cytotoxicity call was “active”.

For the molecule `C=CCC[C@@H](Cc1ccc(F)cc1)C(=O)O[C@@H](CNC(=O)[C@@H](CC=C)CC(=O)N(CCO)Cc1ccccc1)c1ccccc1`, the cytotoxicity call was “active”.

Turning to `Cc1noc(C)c1S(=O)(=O)N(C)C[C@@H]1Oc2ccc(NC(=O)Cc3ccccc3)cc2CC(=O)N([C@@H](C)CO)C[C@@H]1C`, the cytotoxicity call was “inactive”.

On to `C[C@@H]1CCCCO[C@@H](CN(C)Cc2ccc(Cl)c(Cl)c2)[C@H](C)CN([C@H](C)CO)C(=O)c2cc(NC(=O)Nc3ccc(C(F)(F)F)cc3)ccc2O1`, for which the cytotoxicity call was “inactive”.

On to `C[C@@H]1CCCCO[C@H](CN(C)S(=O)(=O)c2ccc(Cl)cc2)[C@@H](C)CN([C@@H](C)CO)C(=O)c2cc(NC(=O)c3ccncc3)ccc2O1`, for which the cytotoxicity call is “active”.

On to `O=C1Nc2ccc(I)cc2C1=Cc1cc(Br)c(O)c(Br)c1`, for which the cytotoxicity call is “active”.

Consider `COc1ccccc1Nc1nc(-c2ccc(Cl)cc2)cs1`, for which the cytotoxicity call was “inactive”.

`CCc1ccc(Nc2c3c(nc4ccccc24)CCCC3)cc1`: the cytotoxicity call is “active”.

For the molecule `N#Cc1c(Oc2ccc(F)c(NC(=O)Cc3cccc(C(F)(F)F)c3)c2)ccc2nc(NC(=O)C3CC3)sc12`, the cytotoxicity call was “active”.

`C[C@@H]1CN([C@@H](C)CO)C(=O)c2cc(NC(=O)Nc3ccc(F)cc3)ccc2O[C@@H](C)CCCCO[C@H]1CN(C)Cc1ccc2c(c1)OCO2`: the cytotoxicity call was “active”.

Regarding `C[C@@H]1CCCCO[C@@H](CN(C)Cc2ccc(Cl)c(Cl)c2)[C@@H](C)CN([C@H](C)CO)C(=O)c2cc(NC(=O)c3ccccc3)ccc2O1`, the cytotoxicity call is “inactive”.

On to `c1n[nH]cc1-c1cn[nH]c1`, for which the cytotoxicity call is “inactive”.

On to `Cc1ccc(S(=O)(=O)N(C)C[C@H]2Oc3cc(C#Cc4ccncc4)ccc3S(=O)(=O)N([C@@H](C)CO)C[C@H]2C)cc1`, for which the cytotoxicity call was “active”.

In the case of `CC(C)[C@@H](CO)N1C(=O)[C@]2(C)[C@H]3C(=O)OCCC/C=C\[C@H]3O[C@]23C=CCN(c2ccc(Cl)cc2)C(=O)[C@@H]13`, the cytotoxicity call is “inactive”.

As to `Cc1ccc(S(=O)(=O)Nc2ccc3c(c2)C(=O)N([C@@H](C)CO)C[C@H](C)[C@H](CN(C)Cc2ccncc2)OCCCC[C@H](C)O3)cc1`, the cytotoxicity call was “inactive”.

`COc1ccc(NC(=O)Nc2ccc3c(c2)CC(=O)N([C@@H](C)CO)C[C@H](C)[C@@H](CN(C)Cc2ccc(-c4ccccc4)cc2)O3)cc1`: the cytotoxicity call was “inactive”.

On to `C[C@H]1CN([C@@H](C)CO)C(=O)Cc2cc(NC(=O)Nc3cccc4ccccc34)ccc2O[C@@H]1CN(C)C(=O)NC1CCCCC1`, for which the cytotoxicity call is “inactive”.

As for `C[C@H](CO)N1C[C@H](C)[C@H](CN(C)CC2CCCCC2)OCCCC[C@H](C)Oc2ccc(NC(=O)CCCN(C)C)cc2C1=O`, the cytotoxicity call was “inactive”.

With `C[C@@H]1CN([C@@H](C)CO)C(=O)c2cccc(NS(=O)(=O)c3ccccc3)c2O[C@H]1CN(C)Cc1ccncc1`, the cytotoxicity call is “inactive”.

In the case of `C[C@@H]1CN([C@@H](C)CO)C(=O)c2cccc(NC(=O)Nc3cccc4ccccc34)c2O[C@H]1CN(C)C(=O)Nc1ccc(C(F)(F)F)cc1`, the cytotoxicity call was “active”.

In the case of `COc1cc2c3cc1Oc1cc(ccc1O)C[C@@H]1c4c(cc(OC)c(O)c4Oc4ccc(cc4)C[C@@H]3N(C)CC2)CC[N+]1(C)C`, the cytotoxicity call is “inactive”.

With `COc1ccc(CN(C)C[C@@H]2OCCCC[C@H](C)Oc3ccc(NS(=O)(=O)c4cccs4)cc3C(=O)N([C@H](C)CO)C[C@@H]2C)cc1`, the cytotoxicity call is “inactive”.

On to `NC(=O)N[C@@H]1CC(=O)N(c2ccccc2)C1`, for which the cytotoxicity call was “inactive”.

As for `Cc1noc(C)c1S(=O)(=O)N(C)C[C@H]1Oc2ccc(NC(=O)c3ccncc3)cc2CC(=O)N([C@H](C)CO)C[C@@H]1C`, the cytotoxicity call was “inactive”.

Turning to `COc1ccc(CN(C)C[C@H]2Oc3c(NS(=O)(=O)c4c(C)noc4C)cccc3C(=O)N([C@H](C)CO)C[C@H]2C)cc1`, the cytotoxicity call was “inactive”.

As for `CN(C)CCCNC(=O)C[C@@H]1CC[C@@H]2[C@H](COc3ccc(NC(=O)NC4CCCC4)cc3C(=O)N2C)O1`, the cytotoxicity call was “inactive”.

On to `COc1ccc(NC(=O)N(C)C[C@H]2OCCCC[C@H](C)Oc3ccc(NC(=O)Nc4ccc(F)cc4)cc3C(=O)N([C@@H](C)CO)C[C@H]2C)cc1`, for which the cytotoxicity call was “inactive”.

With `C[C@H]1CN([C@@H](C)CO)C(=O)c2cc(NC(=O)CCC(F)(F)F)ccc2O[C@@H]1CN(C)Cc1ccc(C(F)(F)F)cc1`, the cytotoxicity call was “inactive”.

As to `COc1ccc(NC(=O)N(C)C[C@@H]2Oc3c(NC(=O)c4ccc(-c5nccs5)cc4)cccc3C(=O)N([C@@H](C)CO)C[C@H]2C)cc1`, the cytotoxicity call was “inactive”.

On to `O=C(CN1CCOCC1)N[C@H]1CC[C@H](CCn2cc(C3CCCC3)nn2)O[C@@H]1CO`, for which the cytotoxicity call was “inactive”.

Take `C[C@H](CO)N1C[C@H](C)[C@H](CN(C)Cc2ccccc2)OCCCC[C@H](C)Oc2ccc(NC(=O)NC3CCCCC3)cc2C1=O`: the cytotoxicity call is “inactive”.

Take `COc1ccc([C@@H]2CC=CC[C@H](C)Oc3ccccc3C(=O)N(C)[C@@H](Cc3ccccc3)C(=O)N2)c(OC)c1`: the cytotoxicity call is “inactive”.

`C=CCOC(=O)[C@H]1[C@@H]2C(=O)O[C@@H](c3ccccc3)[C@@H](c3ccccc3)N2[C@@H](c2ccc(OCCOC(=O)[C@H]3C[C@H]4C(=O)N5CCC[C@H]5C(=O)N4[C@H]3c3ccc(O)cc3)cc2)[C@]12C(=O)Nc1ccc(I)cc12`: the cytotoxicity call was “inactive”.

In the case of `C[C@H](CO)N1C[C@H](C)[C@@H](CN(C)Cc2ccc(C(F)(F)F)cc2)Oc2ccc(NC(=O)Nc3ccc(F)cc3)cc2C1=O`, the cytotoxicity call is “active”.

On to `C[C@H](CO)N1C[C@H](C)[C@H](CN(C)Cc2ccc(C(=O)Nc3ccccc3N)cc2)Oc2ccc(NC(=O)Nc3cccc4ccccc34)cc2C1=O`, for which the cytotoxicity call is “active”.

With `C[C@@H]1CCCCO[C@@H](CN(C)C(=O)Cc2ccccc2)[C@@H](C)CN([C@H](C)CO)C(=O)c2cc(NC(=O)Nc3ccc4c(c3)OCO4)ccc2O1`, the cytotoxicity call is “inactive”.

In the case of `COc1ccc2c3c([nH]c2c1)[C@H](CO)N(C[C@]13CCN(CC1)S(=O)(=O)C)C(=O)Nc1ccc(cc1)F`, the cytotoxicity call was “inactive”.

For `O=C(CCCCCC(=O)Nc1ccccc1O)N/N=C/[C@H](O)[C@@H](O)[C@@H](O)[C@H](O)C(=O)O`, the cytotoxicity call was “inactive”.

As for `O=C(C[C@H]1C=C[C@@H](NC(=O)c2ccc3c(c2)OCO3)[C@@H](CO)O1)NCc1ccc(Oc2ccccc2)cc1`, the cytotoxicity call is “inactive”.

Values taken from the antibiotic and cytotoxicity screens of Wong et al. (2023).
